Bioassay records: PubChem, National Center for Advancing Translational Sciences (NCATS)
SARS PLP yeast = SARS-CoV PLP inhibition in yeast. AID 485353. 330,000 compounds, 0.19% hits. S. cerevisiae expressing SARS-CoV PLpro, growth rescue. Potency, µM (top dose mostly 32.9 µM), for the others: top-dose activity, positive = growth rescue, actives largely listed as activators; calls by dose curve; note: potency is the fitted concentration of half-maximal effect; 0% is about no effect; nearly all actives have a fitted effect of over 55% in size
Shiga toxin inh = inhibitors of Shiga toxin in Vero cells; inhibition, % at 38.7 µM; Vero cells, Shiga toxin protein synthesis inhibition reporter; AID 2315; 290,000 compounds, 9.2% hits; in the data active = inhibition mostly above about 28%, no sharp cut-off; inactive = mostly below about 43%; note: 0% is about no effect
TbPYK inhibitor = blocks Trypanosoma brucei pyruvate kinase; Q57TT1; TbPYK enzyme, Kinase-Glo Plus ATP luminescence, 45 min; Potency, µM (series often up to 76.8 µM), for inactives: at the top dose activity, negative = inhibition, most hits filed as inhibitors; 410,000 compounds, 0.12% hits; note: potency is the fitted concentration of half-maximal effect; % is set by controls: 0 for no effect and ±100 for the full control effect; nearly all actives have a fitted effect of over 50% in size
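Luminescence from Kinase-Glo Plus, added after a 45-minute room-temperature reaction, served as the end-point read-out. The enzyme and substrate were preincubated with compound before ADP (130 uM final) initiated turnover. Concentration-effect curves came from normalized qHTS data.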
NS1 function inh = influenza NS1 inhibition; Potency, µM (top dose mostly 46.1 µM), for inactives: top-dose activity, positive = more growth; AID 2326; 270,000 compounds, 0.4% hits; calls by dose curve; note: potency is the fitted concentration of half-maximal effect; actives are rising curves; nearly all actives have a fitted effect of over 50% in size
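A cell-based growth assay was used: compounds that relieve NS1-induced slow growth of budding yeast raise OD600. Assay medium was yeast nitrogen base with ammonium sulphate and -URA supplement, pH 6.0, with 2% galactose.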
CHX counter = counter-screen for Shiga toxin inhibitors: cycloheximide protein synthesis inhibition | max response, % | cell reporter, cycloheximide protein synthesis inhibition counterscreen | 300,000 compounds, 12% hits | AID 2314; in the data active = max response mostly above about 13%, no sharp cut-off; inactive = mostly below about 14%; note: read at 38.3 µM for the half of the compounds with a filed dose; 0% is about no effect
LmPK inh = inhibitors of Leishmania mexicana pyruvate kinase | 290,000 compounds, 0.37% hits | purified LmPK, Kinase-Glo ATP luminescence, 1 h | Potency, µM (highest dose often 57.5 µM), inactives show top-dose activity change, negative = inhibition, hits mostly inhibitors; note: potency is the fitted concentration of half-maximal effect; % is set by controls: 0 for no effect and ±100 for the full control effect
Target sequence (Q27686 whole entry, looked up): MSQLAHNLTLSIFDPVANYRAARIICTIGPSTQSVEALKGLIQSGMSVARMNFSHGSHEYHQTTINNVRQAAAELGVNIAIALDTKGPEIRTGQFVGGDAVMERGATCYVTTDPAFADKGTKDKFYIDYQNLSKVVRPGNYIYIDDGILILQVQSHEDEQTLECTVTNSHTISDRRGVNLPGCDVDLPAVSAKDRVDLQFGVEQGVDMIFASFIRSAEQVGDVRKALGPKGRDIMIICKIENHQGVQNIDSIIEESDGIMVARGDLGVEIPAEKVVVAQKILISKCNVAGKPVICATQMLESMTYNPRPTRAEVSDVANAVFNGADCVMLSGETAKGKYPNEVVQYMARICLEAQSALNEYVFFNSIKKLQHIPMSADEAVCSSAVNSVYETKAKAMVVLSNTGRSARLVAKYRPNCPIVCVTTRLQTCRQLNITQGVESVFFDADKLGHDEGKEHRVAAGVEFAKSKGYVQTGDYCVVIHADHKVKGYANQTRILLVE
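qHTS format; LmPK 0.1 nM; substrates PEP 0.5 mM and ADP 0.1 mM. One-hour room-temperature incubation, then coupled luciferase luminescence; 0.5 nM enzyme wells mark activation.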
* hit, by the source's call; ? = inconclusive; / = no result given; + = active, no number. The full list was thinned out, with hits kept by preference. Unless noted, calls come from the whole dose curve; as a rule, active = well fitted curve in the direction sought with a large enough effect; inconclusive = small, poorly fitted or top-dose-only effect, or another doubt; inactive = no such curve, though single readings can be large; an effect the other way counts as inactive or inconclusive.

SMILES	SARS PLP yeast	Shiga toxin inh	TbPYK inhibitor	NS1 function inh	CHX counter	LmPK inh
CC(C)c1ccc(OCCCN2CCCC2)cc1	1%	-2	9%	6%	-2	0%
COC(=O)c1ccc(C2CC(=O)Nc3c2c(C)nn3-c2nc(C)cc(C)n2)cc1 (configuration not stated)	/	/	-12%	/	/	/
Cc1ccsc1-c1cc2nc(NCCCN(C)C)n(C)c(=O)c2s1	/	/	1%	/	/	/
CC(C)C[C@H](NC(=O)[C@H](CC(C)C)NC(=O)[C@H](Cc1ccc(O)cc1)NC(=O)CNC(=O)[C@H](C)NC(=O)[C@H](CO)NC(=O)[C@H](CC(N)=O)NC(=O)[C@H](CC(C)C)NC(=O)[C@@H](NC(=O)[C@H](Cc1c[nH]c2ccccc12)NC(=O)CN)[C@@H](C)O)C(=O)NCC(=O)N1CCC[C@H]1C(=O)N1CCC[C@H]1C(=O)N1CCC[C@H]1C(=O)NCC(=O)N[C@@H](Cc1ccccc1)C(=O)N[C@@H](CO)C(=O)N1CCC[C@H]1C(=O)N[C@@H](Cc1ccccc1)C(=O)N[C@@H](CCCNC(=N)N)C(N)=O	/	-6	/	/	-3	/
CCn1cc(S(=O)(=O)c2ccc(Cl)cc2)c(=O)c2cc(F)c(N3CCOCC3)cc21	/	/	-6%	/	/	/
COCCCN=C1NN=C(c2cc(C)n(-c3ccccc3)c2C)CS1	?	62*	-3%	15%	34*	2%
C#CCN(CC=C)C(=O)CCc1nnc(COc2ccccc2)o1	0%	59*	4%	3%	42*	-3%
CC(C)(C)n1ncc2c(=O)n(CC(=O)NCc3ccccc3)cnc21	-8%	37*	3%	-6%	20*	1%
Cc1ccc(S(=O)(=O)Oc2ccc(/C=C3/C(=N)N4C(=NC3=O)SN=C4S(C)(=O)=O)cc2)cc1	4%	9	-1%	0%	1	-1%
CCn1ccc(C(=O)Nc2ncc(C)s2)n1	1%	57*	-3%	0%	28*	-24%
Cc1sc(NC(=S)NC(=O)c2ccccc2)c(C#N)c1C	/	/	-6%	/	/	/
Cc1ccc(S(=O)(=O)CC(=O)Nc2nc3ccccc3s2)cc1	-1%	2	6%	4%	-2	1%
CN(C)S(=O)(=O)NCC1CCCN(Cc2cc3ccccc3s2)C1 (configuration not stated)	/	/	-1%	/	/	/
O=C(CSc1ccc(-c2cccc([N+](=O)[O-])c2)nn1)NCc1ccccc1	-9%	-5	1%	/	-2	10%
O=C(/C=C/c1ccccc1[N+](=O)[O-])Nc1cccc(S(=O)(=O)NC2=NCCCCC2)c1	0%	/	7%	/	/	/
COc1ccccc1CNC(=O)Cc1ccc(Br)cc1	9%	+	-6%	-13%	35*	5%
Cc1ccc(C(=O)Nc2ncc(Cc3ccccc3)s2)o1	-7%	80*	/	-14%	42*	?
Cc1cccc(C(=O)Nc2ccc(C(=O)/C=C/c3cccnc3)cc2)c1	4%	-3	-7%	-26%	24*	-2%
Cc1ccc(SCCn2nc(C(=O)O)c3ccccc3c2=O)cc1	-1%	-5	10%	/	-1	-1%
CC1CCC(NC(=O)c2ccc3c(c2)N(Cc2cccc(Cl)c2)C(=O)c2ccccc2S3(=O)=O)CC1 (configuration not stated)	/	/	-4%	/	/	/
O=C(/C=C/c1ccccc1)Nc1cccnc1	-10%	33*	-3%	-58%	28*	-13%
COC(=O)Cc1csc(Nc2ccc(Cl)cc2)n1	-83%	36	-6%	-46%	22*	-4%
CN(C)c1ccc(/C=C/c2nc(-c3ccccc3O)n(-c3ccccc3)n2)cc1	/	/	-3%	/	/	/
O=C(NCc1ccco1)c1ccc(N2CCCCC2)c([N+](=O)[O-])c1	-36%	41*	-2%	-11%	20*	0%
COC(=O)[C@H](Cc1ccccc1)NC(=O)NCCc1ccccc1F	-2%	5	-10%	2%	-4	3%
SMILES	SARS PLP yeast	Shiga toxin inh	TbPYK inhibitor	NS1 function inh	CHX counter	LmPK inh
CCn1nnnc1SCC(=O)Nc1nc(C)c(C)s1	12%	44*	-2%	0%	29*	-1%
O=C(c1cnccn1)N1CCC[C@@]2(CCN(c3ccncc3)C2)C1	/	/	5%	/	/	/
CC1(C)CC(=O)c2cnc(NC(=O)c3ccco3)nc2C1	-20%	84*	6%	4%	20	-3%
N/C(=N\OC(=O)c1ccc(=O)n(Cc2ccc(Cl)cc2)c1)c1ccccn1	-5%	6	-4%	/	28	8%
O=C(NCc1nnnn1-c1ccc(F)cc1)c1ccc(S(=O)(=O)N2CCOCC2)cc1	/	/	2%	/	/	/
COc1ccc(-n2c(C)cc(/C=C3/SC(=S)N(C)C3=O)c2C)cc1	-8%	12	-4%	-1%	9	-1%
CCOc1cc(/C=N/Nc2ncnc(Cl)c2N)ccc1O	-14%	57*	-16%	-4%	35*	-12%
COc1ccccc1C(=O)NCC(=O)NCCC(c1ccccc1)c1ccccc1	-1%	/	12%	/	/	/
Cc1ccc(-c2[nH]ncc2/C=N/n2c(COc3ccccc3)nc3ccccc3c2=O)cc1	-6%	42	-6%	12%	29*	-2%
O=C(c1ccccc1)C1NC1c1ccccc1 (configuration not stated)	-1%	47*	6%	-1%	61*	4%
CC(=O)c1cccc(NC(=S)NC(=O)c2ccc(Cl)cc2)c1	12%	65*	4%	7%	63*	4%
O=C(CC1CCC1)Nc1cccc2c([N+](=O)[O-])cccc12	/	/	-4%	/	/	/
O=C(Nc1ccccc1-c1ccccc1)c1cccc([N+](=O)[O-])c1	-14%	122*	-18%	-7%	31*	2%
CC(=O)NCC1CCCN(C(=O)c2oc3c(F)cccc3c2C)C1 (configuration not stated)	15%	26	10%	1%	14	6%
CC(=O)c1ccc(OCc2cc(C(=O)N3CC[C@@H]4CCCC[C@H]4C3)no2)cc1	-6%	104*	5%	-33%	75*	-1%
Cc1ccc(-n2c(C)cc(/C=N/Nc3ccc([N+](=O)[O-])cn3)c2C)cc1	-4%	59*	8%	16%	39*	-2%
O=C(CCc1nc2ccccc2c(=O)[nH]1)NNC(=O)COc1ccccc1Cl	1%	/	-7%	/	/	/
Cc1cc(N/C=C/C(=O)c2ccc(Br)cc2)no1	0%	49*	-7%	-2%	16*	-2%
COc1ccc(S(=O)(=O)N(CC(=O)N(C)Cc2ccccc2)c2ccc(Cl)cc2)cc1	/	/	5%	/	/	/
Oc1ccc(Nc2nc3ccccc3nc2Nc2ccc(O)cc2)cc1	7%	40	-17%	4%	14*	5%
O=C(COC(=O)Cc1ccccc1F)Nc1ccc2c(c1)OCCO2	-33%	59*	1%	14%	33*	4%
[N-]=[N+]=NCCN1CCN(Cc2ccccc2)CCC1=O	8%	16	-2%	0%	-4	0%
OC1c2ccccc2N=C2CCCN21 (configuration not stated)	/	-6	/	/	-3	/
Brc1ccc(-c2ccc(/C=N/Nc3nc4ccccc4[nH]3)o2)cc1	-106%	78*	-5%	?	49*	-9%
O=C(Nc1ccc2cn[nH]c2c1)c1ccccc1F	-8%	40*	2%	-9%	60*	-15%
COc1ccc(-c2noc(-c3ccc(NCc4ccco4)c([N+](=O)[O-])c3)n2)cc1	/	/	-5%	/	/	/
